Screening results deposited in PubChem BioAssay by National Center for Advancing Translational Sciences (NCATS).
HT1080 IDH1KD tx: kills HT-1080 cells with IDH1 knockdown. HT-1080 IDH1 knockdown viability, ATP luminescence, 48 h. Potency, µM (titrated, usually from 46.1 µM), for inactives: at the top dose activity, negative = toxicity, most hits filed as cytotoxic. hit rate 2% among 360,000;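 note: 0% = DMSO wells and -100% = cell-free medium wells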
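Cytotoxicity counter-line: IDH1KD HT-1080, 48 h, CellTiter-Glo. Curves classed by r2, magnitude and activity.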
KB-3-1 tox: KB-3-1 parental cell cytotoxicity | AID 1347075 | hit rate 1.4% among 400,000 | Potency, µM (highest dose often 46.1 µM), hits mostly cytotoxic | KB-3-1 viability, CellTiter-Glo ATP luminescence, 72 h; note: nearly all actives have a fitted effect of over 60% in size
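KB-3-1 parental drug-naive adenocarcinoma cells in DMEM/10% FBS, incubated 72 h at 37 C with pin-transferred compounds across a concentration series. Viability by CellTiter-Glo luminescence; concentration-response curves fitted after normalization.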
DT40 TDP1 CPT: DT40-hTDP1 cell growth loss with CPT; chicken DT40 Tdp1-/-;hTDP1 cells + 20 nM CPT, ATP luminescence, 48 h; Potency, µM (series often up to 46.2 µM), for inactives: at the top dose activity change, negative = growth inhibition, most hits filed as inhibitors; hit rate 12% among 420,000; AID 686979; note: nearly all actives have a fitted effect of over 55% in size
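Chicken DT40 Tdp1-/- cells stably complemented with human TDP1 were seeded at 400 cells/well in medium containing 20 nM camptothecin, exposed to pin-transferred compounds, and grown at 37 °C for at least 48 hr. Viability was read as ATP luminescence.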
KB-V1 cytotox: KB-V1 MDR subline cytotoxicity | KB-V1 MDR cells viability, CellTiter-Glo, 72 h | Potency, µM (top dose mostly 46.1 µM), hits mostly cytotoxic | hit rate 3.4% among 400,000 | AID 1347076; note: nearly all actives have a fitted effect of over 60% in size
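Luminescent ATP read-out (CellTiter-Glo, 10 min) measures survival of drug-selected KB-V1 MDR cells after 72 h, 37 degrees C compound exposure. Medium: phenol-red-free DMEM, 10% FBS. Values from fitted concentration-response curves.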
HT1080NT lethal: kills 2HG-producing HT-1080-NT fibrosarcoma cells. HT-1080-NT fibrosarcoma viability, CellTiter-Glo ATP luminescence, 48 h. Potency, µM (titrated, usually from 46.1 µM), for inactives: top-dose activity, negative = less viability, most hits filed as cytotoxic. hit rate 1.6% among 360,000;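 note: NT is the 2HG producing partner of a matched IDH1 knockdown line; 0% = DMSO-treated cells and -100% = media-only wells without cells; nearly all actives have a fitted effect of over 55% in size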
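HT-1080-NT fibrosarcoma cells (2HG-overproducing), 750 cells/well in RPMI with 5% FBS, dosed after 2 h and incubated 48 h at 37C. CellTiter-Glo luminescence normalized to DMSO and no-cell wells; concentration-response curves fitted and classed.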
TDP1 cell noCPT: qHTS for Inhibitors of human tyrosyl-DNA phosphodiesterase 1 (TDP1): qHTS in cells in absence of CPT. DT40 Tdp1-/- hTDP1 cells, no CPT, ATP luminescence, 48 h. Potency, µM (top dose mostly 46.2 µM), for the others: at the highest dose activity change, negative = growth inhibition, usual class: inhibitors. hit rate 15% among 420,000. AID 686978, 2013; note: nearly all actives have a fitted effect of over 55% in size
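No-CPT arm: Tdp1-/-;hTDP1 DT40 cells (400/well) plus compounds, incubated ≥48 hr at 37 °C. Readout CellTiter-Glo luminescence.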
* hit, by the source's call; i = inactive; ? = inconclusive; nt = not tested or not shown; ! = not confirmed by another sample. An excerpt weighted towards active compounds, which were near 19% of everything screened. Calls come from the whole dose curve; as a rule, active = well fitted curve in the direction sought with a large enough effect; inconclusive = small, poorly fitted or top-dose-only effect, or another doubt; inactive = no such curve, though single readings can be large; an effect the other way counts as inactive or inconclusive. Unless noted, % is set by controls: 0 for no effect and ±100 for the full control effect; potency is the fitted concentration of half-maximal effect.

SMILES	HT1080 IDH1KD tx	KB-3-1 tox	DT40 TDP1 CPT	KB-V1 cytotox	HT1080NT lethal	TDP1 cell noCPT
Cc1ccc(CN(C)C(=O)COC(=O)CSc2ccc([N+](=O)[O-])cc2)cc1	13.0%	i	?	i	20.7%	16.4µM*
Cc1cc([N+](=O)[O-])ccc1NC(c1nnc(-c2ccccc2)o1)c1ccccc1F (stereo unspecified)	nt	i	8.5%	i	nt	-7.2%
Cc1cc(C)c2c(-n3cccc3)c(C(=O)NCCCN3CCCCC3C)sc2n1 (stereo unspecified)	nt	nt	?	nt	nt	-89.2%
COc1ccc(C)cc1NC(=O)CN1C(=O)CCc2cc(S(=O)(=O)N3CCOCC3)ccc21	nt	i	2.5%	i	nt	-3.7%
COc1cc(NC(=O)CN(c2ccc(C)cc2)S(=O)(=O)c2cccc3nonc23)cc(OC)c1	nt	i	?	i	nt	18.4µM*
CC(NC(N)=O)C(=O)Nc1ccc(Cl)c(S(=O)(=O)Nc2ccc(Cl)cc2)c1 (stereo unspecified)	-1.8%	i	-0.4%	i	13.4%	-7.4%
Cc1ccc(-c2c3c(=O)n(C)c(=O)n(C)c3c3n2-c2ccccc2NC3c2ccc(C)cc2O)cc1 (stereo unspecified)	nt	?	20.6µM*	i	nt	20.6µM*
COc1ccc(-n2c(-c3ccc(C)cc3)cc3c2CC(C)(C)CC3=O)c(OC)c1	nt	i	14.6µM*	i	nt	?
COc1ccc(CNC(=O)CSc2cc(=O)n(C)c3ccccc23)cc1	25.5%	i	?	i	16.2%	16.4µM*
COCCN(C(=O)COC(=O)CSc1ccc(Cl)cc1)c1c(N)n(CC(C)C)c(=O)[nH]c1=O	-5.7%	i	-9.2%	i	-0.1%	1.0%
FC(F)(F)c1cc(Nc2ccccc2)nc(-c2ccccn2)n1	15.0%	i	?	i	6.9%	25.9µM*
Cc1cccc(C)c1NC(=O)Cn1nnc(S(=O)(=O)c2ccccc2)c1N	nt	nt	-14.1%	nt	nt	-4.2%
C[C@H](O)[C@@H]1CN2CCc3c([nH]c4ccccc34)[C@@H]2C[C@@H]1N(C)C(=O)c1ccco1	?	?	?	?	25.9µM*	?
O=S(=O)(CCSc1ccccn1)c1nc2ccccc2s1	7.94µM*	i	2.31µM*	i	20µM*	5.17µM*
COc1ccc(CCNc2ncnc3sc(C)cc23)cc1OC	-6.0%	?	0.581µM*	?	?	0.259µM*
Cc1cc(C(=O)Nc2ccc(Cl)cc2)c(C)n1Cc1cccs1	?	i	?	i	-30.0%	8.2µM*
CCOC(=O)c1ccccc1NC(=O)N1CCn2c(C)ccc2C1CC (stereo unspecified)	7.8%	i	23.1µM*	i	5.5%	?
COc1cccc(/C=N/Nc2nnc3c(n2)[nH]c2ccccc23)c1OC	5.0%	?	?	i	-0.5%	?
CCOc1ccc(Cn2nnc(C(=O)Nc3cccc(SC)c3)c2N)cc1	nt	i	-28.7%	i	nt	?
COc1cccc(N(C)C(=S)Oc2ccc3c(c2)CCCC3)n1	nt	nt	?	nt	nt	-18.3%
Cc1ccc(-c2cc(C(=O)N/N=C/c3ccoc3)c3ccccc3n2)cc1	?	i	?	i	-16.6%	?
CCOC(=O)C1(Cc2cccc(OC)c2)CCN(Cc2cccc3c2OCO3)CC1	?	i	?	?	?	18.4µM*
CC1Cc2cc(S(=O)(=O)CCC(=O)NC3CCCCC3)ccc2N1C(=O)C1CC1 (stereo unspecified)	3.9%	i	?	i	10.0%	-0.1%
Cc1ccc(Nc2nnc(-c3ccc(C)c(S(=O)(=O)N4CCN(C)CC4)c3)c3ccccc23)cc1	nt	?	18.4µM*	i	nt	16.4µM*
Cc1ccc(CCNc2nc3c(S(=O)(=O)c4ccccc4)nnn3c3ccsc23)cc1	nt	i	-22.1%	i	nt	?
SMILES	HT1080 IDH1KD tx	KB-3-1 tox	DT40 TDP1 CPT	KB-V1 cytotox	HT1080NT lethal	TDP1 cell noCPT
CC(O)(c1ccc(F)c(F)c1)c1nc(-c2cccc(F)c2)cs1 (stereo unspecified)	?	i	?	i	?	?
CC(OC(=O)CSc1ccc([N+](=O)[O-])cc1)C(=O)NCc1ccccc1 (stereo unspecified)	?	i	20.6µM*	i	?	16.4µM*
O=[N+]([O-])c1c(NCCCO)cc(N2CCCCCC2)c2nonc12	-2.5%	i	-17.4%	i	-12.0%	?
Cn1c(=NC(=O)CN2C(=O)C3CC=CCC3C2=O)sc2ccccc21 (stereo unspecified)	13.5%	i	?	5.17µM*!	14.0%	?
C=CC[C@H](CC(=O)N(CCO)Cc1ccccc1)C(=O)N[C@H](COC(=O)[C@@H](CC=C)Cc1ccc(F)cc1)C(C)(C)C	?	i	?	i	-29.9%	?
CCn1c(=O)c2cc(C(=O)NCCCN(C)Cc3ccccc3)sc2c2ccccc21	nt	?	?	i	nt	?
CCn1c2ccccc2c2cc(N=C3SC(CC(=O)Nc4ccccc4OC)C(=O)N3CCOC)ccc21 (stereo unspecified)	3.5%	i	?	i	1.1%	?
Cc1cccc(OCCNc2ccc(C(F)(F)F)cc2[N+](=O)[O-])c1	22.6%	i	3.6%	i	25.8%	-10.6%
CC1(C(=O)N2CCC(CC3CC(c4cccc(Br)c4)=NO3)(C(=O)NCC3CCCCC3)CC2)CC1 (stereo unspecified)	?	i	18.4µM*	i	-12.4%	18.4µM*
COc1ccc(-c2c(-c3ccc(O)cc3O)n[nH]c2C(F)(F)F)cc1	?	i	?	i	?	-24.6%
CNc1cc(-c2cccc(OC)c2F)nc2ccnn12	-26.1%	i	?	?	-27.6%	?
COc1ccc(-c2nsc(NC(=O)c3cccc(OC)c3)n2)cc1	nt	nt	?	nt	nt	20.6µM*
CC(C)=CCc1c(O)ccc2c1OC(c1ccc(O)c(O)c1)CC2=O (stereo unspecified)	-2.6%	i	10.3µM*	i	-3.2%	13µM*
COc1ccc(C2(C)NC(=O)N(CC(=O)c3cc(C)n(C4CC4)c3C)C2=O)cc1OC (stereo unspecified)	2.4%	?	18.4µM*	23.1µM*	5.4%	13µM*
O=C(NNC(=O)c1ccc(-c2ccccc2)cc1)c1ccccc1	1.6%	i	-17.5%	i	-0.9%	-5.6%
CCCc1nc([N+](=O)[O-])c(S(=O)(=O)c2ccccc2)n1CC(C)C	?	?	16.4µM*	i	-9.7%	3.26µM*
CCN(CC)c1ccc(-c2nnc(SCC(=O)Nc3ccccc3C#N)n2-c2ccccc2)cc1	-22.9%	?	18.4µM*	i	-23.2%	18.4µM*
Cc1ccc(S(=O)(=O)N2CCN(C(=O)C3CCCC3)CC2)cc1C	-3.4%	i	?	i	4.2%	?
